Measurements reported in PubChem BioAssay (NCI).
“And” between values parts separate entries of the source, which are not always exact repeats. Equal values may be shown once. Compounds without any hit were thinned out: in the full panel of roughly 83,000, 20% have a hit.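 Results are percent growth after 48 hours of single-concentration exposure. 100 means growth as in untreated cells, lower positive values show inhibition; negative values down to -100 show cell death.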 The source made the active and inactive calls. Rule for the calls: active = growth percent below 10; inactive = the rest.

What was measured:
Test in all cases: NCI-60 one-dose screen, 48 h (100 = growth as untreated, 0 = no growth, -100 = all killed)
NCI-H23 lung = details: 10 µM unless noted
NCI-H226 lung = details: 10 µM unless noted
HOP-62 NSCLC = details: 10 µM unless noted
NCI-H460 lung = details: 10 µM unless noted
HOP-92 NSCLC = details: 10 µM
NCI-H522 lung = details: 10 µM
A549/ATCC NSCLC = details: 10 µM unless noted
786-0 renal = details: 10 µM unless noted
COLO 205 colon = details: 10 µM unless noted
DU-145 prostate = details: 10 µM unless noted
K-562 leukemia = details: 10 µM unless noted
MALME-3M melanoma = details: 10 µM unless noted
MDA-MB-231 breast = details: 10 µM unless noted
RXF 393 renal = details: 10 µM unless noted
SF-268 CNS = details: 10 µM unless noted
SF-295 CNS = details: 10 µM unless noted
SF-539 CNS = details: 10 µM unless noted
UACC-257 melanoma = details: 10 µM unless noted
M14 melanoma = details: 10 µM unless noted
NCI-H322M lung = details: 10 µM unless noted

SMILES	growth (NCI-H23 lung)	growth (NCI-H226 lung)	growth (HOP-62 NSCLC)	growth (NCI-H460 lung)	growth (HOP-92 NSCLC)	growth (NCI-H522 lung)	growth (A549/ATCC NSCLC)	growth (786-0 renal)	growth (COLO 205 colon)	growth (DU-145 prostate)	growth (K-562 leukemia)	growth (MALME-3M melanoma)	growth (MDA-MB-231 breast)	growth (RXF 393 renal)	growth (SF-268 CNS)	growth (SF-295 CNS)	growth (SF-539 CNS)	growth (UACC-257 melanoma)	growth (M14 melanoma)	growth (NCI-H322M lung)
CC1CCC(C(C)C)C(NNC(N)=O)C1 (configuration not stated)	106% (inactive)	102% (inactive)	100% (inactive)	104% (inactive)	91.5% (inactive)	94.9% (inactive)	89.7% (inactive)	106% (inactive)	110% (inactive)	106% (inactive)	101% (inactive)	110% (inactive)	97.5% (inactive)	101% (inactive)	106% (inactive)	103% (inactive)	110% (inactive)	87.3% (inactive)	106% (inactive)	
Cc1cc2ccccc2cn1	97.1% (inactive) and 114% (inactive)	95.7% (inactive) and 96% (inactive)	101% (inactive)		94.4% (inactive) and 101% (inactive)	109% (inactive)	101% (inactive) and 118% (inactive)	105% (inactive) and 111% (inactive)	110% (inactive) and 119% (inactive)	114% (inactive) and 122% (inactive)	118% (inactive) and 102% (inactive)	101% (inactive) and 100% (inactive)	97.9% (inactive) and 107% (inactive)	104% (inactive)	101% (inactive) and 134% (inactive)	100% (inactive) and 90.3% (inactive)	102% (inactive) and 98.7% (inactive)	97.3% (inactive)	107% (inactive) and 111% (inactive)	101% (inactive) and 98.4% (inactive)
NC(=O)NCCCC(N)C(=O)O (configuration not stated)	103% (inactive)	98.2% (inactive)	98.4% (inactive)	108% (inactive)			104% (inactive)	101% (inactive)	106% (inactive)	101% (inactive)	97.9% (inactive)	93.1% (inactive)	104% (inactive)	106% (inactive)	104% (inactive)	117% (inactive)	103% (inactive)	102% (inactive)	100% (inactive)	88.6% (inactive)
Nc1nc(N)c2[nH]cnc2n1	88.6% (inactive)	102% (inactive)	88.7% (inactive)			50.6% (inactive)	80.2% (inactive)	91.8% (inactive)	97.6% (inactive)	73.1% (inactive)	76.5% (inactive)	125% (inactive)	99.3% (inactive)		83.8% (inactive)	84.7% (inactive)	92.8% (inactive)	56.1% (inactive)	88.2% (inactive)	111% (inactive)
Fc1ccc([I+]c2ccc(F)cc2)cc1	53.7% (inactive)	71.8% (inactive)	78.7% (inactive)	86.1% (inactive)	67.8% (inactive)	68.8% (inactive)	80.9% (inactive)		62.2% (inactive)	92.1% (inactive)	43.2% (inactive)	61.1% (inactive)		101% (inactive)	58.9% (inactive)	95.4% (inactive)	62.1% (inactive)	85.5% (inactive)	79% (inactive)	76.1% (inactive)
COc1ccc(C(=O)CC(c2ccccc2)C(C#N)c2ccccc2)cc1 (configuration not stated)	88.4% (inactive)	81.1% (inactive)	98.3% (inactive)			69.5% (inactive)	74.2% (inactive)	90% (inactive)	110% (inactive)	92.2% (inactive)	80.7% (inactive)	97.2% (inactive)	81% (inactive)	99.5% (inactive)	86.3% (inactive)	96.3% (inactive)	97.7% (inactive)	87.7% (inactive)	88% (inactive)	103% (inactive)
OCCN1CCCCCCC1	105% (inactive)	93.8% (inactive)	99.5% (inactive)	106% (inactive)	68% (inactive)			101% (inactive)	104% (inactive)	113% (inactive)	105% (inactive)	96% (inactive)	99.5% (inactive)	100% (inactive)	107% (inactive)	95.9% (inactive)	98.7% (inactive)		92.3% (inactive)	101% (inactive)
ClCCOCCOc1ccc(C2CCCCC2)cc1	113% (inactive)	92.4% (inactive)	92.3% (inactive)			93.8% (inactive)		88.8% (inactive)	111% (inactive)	102% (inactive)	118% (inactive)		103% (inactive)	101% (inactive)	109% (inactive)	97.1% (inactive)	102% (inactive)	91.2% (inactive)	108% (inactive)	121% (inactive)
O=C1OC(C(O)C(O)CO)C(O)=C1O (configuration not stated)	113% (inactive) and 98.1% (inactive)	100% (inactive)	94.4% (inactive) and 88.1% (inactive)	96.8% (inactive) and 112% (inactive)	89.5% (inactive)	8.89% (active) and 80% (inactive)		95% (inactive) and 97.2% (inactive)	101% (inactive) and 96.9% (inactive)	115% (inactive)	99% (inactive) and 90.4% (inactive)	94.2% (inactive)	116% (inactive) and 101% (inactive)	116% (inactive)	109% (inactive) and 105% (inactive)	136% (inactive) and 101% (inactive)	96.8% (inactive)	98.7% (inactive) and 88.2% (inactive)	96.9% (inactive) and 100% (inactive)	
c1ccc(CNCCNCc2ccccc2)cc1	117% (inactive)	90.4% (inactive)	98.8% (inactive)	104% (inactive)	80.6% (inactive)	106% (inactive)		107% (inactive)	109% (inactive)	114% (inactive)	98.1% (inactive)	109% (inactive)	118% (inactive)	104% (inactive)	120% (inactive)	90.8% (inactive)	101% (inactive)	117% (inactive)	111% (inactive)	
CCCCNc1ccc(Nc2ccccc2)cc1	41.7% (inactive)	73.3% (inactive)	106% (inactive)	76.7% (inactive)		31.2% (inactive)	70.1% (inactive)	92.9% (inactive)	85% (inactive)	84% (inactive)	48.9% (inactive)	54.8% (inactive)	64.4% (inactive)	83.9% (inactive)	110% (inactive)	56.3% (inactive)	83.8% (inactive)	62.7% (inactive)	87.5% (inactive)	
OCC1OC(O)C(O)C(O)C1O (configuration not stated)	102% (inactive)	113% (inactive)	98.9% (inactive)			85.7% (inactive)		110% (inactive)	108% (inactive)	120% (inactive)	110% (inactive)	180% (inactive)	116% (inactive)	124% (inactive)	102% (inactive)	102% (inactive)	102% (inactive)	114% (inactive)	101% (inactive)	155% (inactive)
CN(C)c1ccc(/C=C\C(=O)c2ccccc2)cc1	98.4% (inactive) and 91% (inactive) and 97.5% (inactive)	92.6% (inactive) and 98.6% (inactive) and 101% (inactive)	102% (inactive) and 101% (inactive)	102% (inactive) and 99.8% (inactive) and 104% (inactive)		64.3% (inactive) and 60.4% (inactive) and 52.7% (inactive)	67% (inactive) and 79.8% (inactive) and 82.4% (inactive)	90.9% (inactive) and 89.7% (inactive) and 80.8% (inactive)	104% (inactive) and 99.2% (inactive)	86.8% (inactive) and 89.2% (inactive) and 79.1% (inactive)	15.3% (inactive) and 26.7% (inactive) and 42.6% (inactive)	87.5% (inactive) and 84.4% (inactive) and 83% (inactive)	104% (inactive) and 84.4% (inactive) and 105% (inactive)	92.4% (inactive) and 102% (inactive)	92.4% (inactive) and 90% (inactive) and 85.2% (inactive)	66.3% (inactive) and 91.5% (inactive) and 98% (inactive)	88% (inactive) and 95.7% (inactive) and 94.4% (inactive)	83.8% (inactive) and 92.7% (inactive) and 98.1% (inactive)	89.7% (inactive) and 79.2% (inactive) and 72.5% (inactive)	97.2% (inactive) and 103% (inactive) and 88.5% (inactive)
